PubChem BioAssay AID687020 (Broad Institute, 2013)
Hit rate of the full screen: of about 1,400 compounds, about 100 (7.1%) were called active. How the calls were made is not given here. Not all results are given here. Potency and affinity values are given separately.

Experiment: Vero cell toxicity, dose response, cytotoxicity control, plate reader, cherry-pick samples (AID 687020);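 further: compounds incubated with cells for three days before luminescence read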
Details: Vero cells toxicity; series mostly up to 19.5 µM; activity change, negative = toxicity: at the top concentration
For O=C(Nc1ccc2c(c1)CCC2)c1ccccc1, the “activity change, negative = toxicity” value was -24.3% (inactive).
For Cc1cccc(C(=O)OCC(=O)NCc2ccc(Cl)cc2)c1, the “activity change, negative = toxicity” value was 3.4% (inactive).
With CN1CCC(=O)N([C@H](COc2ccccc2)Cc2ccccc2)CC1 the “activity change, negative = toxicity” value was -32.2% (inactive).
For CSc1ccccc1OCc1cc(C(=O)N2CCc3[nH]cnc3C2c2ccccn2)no1 (centres undefined), the “activity change, negative = toxicity” value was -6.11% (inactive).
In the case of CN1C(c2ccccc2)CCOS1(=O)=O (centres undefined), the “activity change, negative = toxicity” value is reported as -1.7% (inactive).
In the case of C=CCOc1ccc(CNCc2cccnc2)cc1OCC, the “activity change, negative = toxicity” value is reported as -10% (inactive).
With Cc1nc2c(OCCC3CCCCC3)cccn2c1N(C)C(=O)CCC1CCCC1 the “activity change, negative = toxicity” value was -28% (inactive).
With Cc1ccc(-c2nc3ccccc3n2C(C(=O)NC(C)(C)C)C2CC2)cc1 (centres undefined) the “activity change, negative = toxicity” value was -7.18% (inactive).
For Cc1csc(-c2nc3ccccc3n2C(C(=O)NC(C)(C)C)c2ccccc2)c1 (centres undefined), the “activity change, negative = toxicity” value was -16% (inactive).
With CCOc1ccc(OCC(=O)N(C)c2c(N)n(Cc3ccccc3)c(=O)[nH]c2=O)cc1 the “activity change, negative = toxicity” value was -14.1% (inactive).
With CC#CCN1C(=O)N[C@@H](c2ccccc2)C(C(=O)OC)=C1C the “activity change, negative = toxicity” value was -21.8% (inactive).
For C[C@@H]1CN([C@H](C)CO)C(=O)c2cc(NC(=O)c3ccncc3)ccc2O[C@@H](C)CCCCO[C@H]1CN(C)C, the “activity change, negative = toxicity” value was -1.49% (inactive).
In the case of COc1ccc2c(=O)cc(-c3ccncc3)oc2c1OC, the “activity change, negative = toxicity” value is reported as -13.6% (inactive).
In the case of CCOC(=O)C1=C(C)NC(=O)C(C#N)C1c1ccncc1 (centres undefined), the “activity change, negative = toxicity” value is reported as -5.8% (inactive).
With Cc1cc(OCC(=O)NC2CC(C)(C)NC(C)(C)C2)c(C)cc1Br the “activity change, negative = toxicity” value was 12.8% (inactive).
With CCc1cc(=O)oc2cc(OCC(=O)NC3CC(C)(C)NC(C)(C)C3)ccc12 the “activity change, negative = toxicity” value was -15.9% (inactive).
For CCOC(=O)C1(Cc2ccccc2C)CCCN(C(=O)c2cc(C3CC3)[nH]n2)C1 (centres undefined), the “activity change, negative = toxicity” value was -27.9% (inactive).
For N#CC(Cc1ccccc1OC(F)F)c1nc2ccccc2[nH]1 (centres undefined), the “activity change, negative = toxicity” value was -9.96% (inactive).
In the case of CC(=O)NC[C@H]1[C@H](c2ccc(-c3ccccc3F)cc2)[C@@H](CO)N1C(=O)C1CC1, the “activity change, negative = toxicity” value is reported as -10.5% (inactive).
In the case of O=C(COC(=O)c1ccc2c(c1)OCO2)NC1CCCCC1, the “activity change, negative = toxicity” value is reported as -7.5% (inactive).
For COCCNC(=O)C1(C)CCCN(C(=O)c2ccc(C(F)(F)F)cc2)C1 (centres undefined), the “activity change, negative = toxicity” value was -9.24% (inactive).
With CO[C@@H]1CN(C)C(=O)c2cc(NC(=O)c3ccccc3)ccc2OC[C@H](C)N(C(=O)C2CC2)C[C@@H]1C the “activity change, negative = toxicity” value was -1.15% (inactive).
With COc1cc(C(=S)N2CCCCC2)ccc1OCC(=O)Nc1ccc(F)cc1 the “activity change, negative = toxicity” value was -33.6% (inactive).
For O=C(O)C1CCCCC1C(=O)N1CCN(S(=O)(=O)c2ccc(F)cc2)CC1 (centres undefined), the “activity change, negative = toxicity” value was -12.7% (inactive).
For O=C(NCCCC1CCCC1)C1CCC(=O)N(Cc2cccc(C(F)(F)F)c2)C1 (centres undefined), the “activity change, negative = toxicity” value was 8.67% (inactive).
In the case of COc1ccc(NC(=O)Nc2ccc3c(c2)C(=O)N([C@@H](C)CO)C[C@H](C)[C@H](CN(C)Cc2ccc(C(=O)O)cc2)OCCCC[C@H](C)O3)cc1, the “activity change, negative = toxicity” value is reported as -1.97% (inactive).
For O=C1NC[C@H](Cc2ccccc2)N(CC2CCN(CCCCc3ccccc3)CC2)C1=O, the “activity change, negative = toxicity” value was -14.5% (inactive).
For O=C1[C@@H](Oc2ccccc2)[C@@H](c2ccncc2)N1c1ccccc1, the “activity change, negative = toxicity” value was 7.85% (inactive).
For COc1cc(C(=S)N2CCCC2)ccc1OCc1ccc(C)cc1, the “activity change, negative = toxicity” value was -12.9% (inactive).
With COc1cccc(OCc2cc(C(=O)N(C)CCC3CCCCO3)no2)c1 (centres undefined) the “activity change, negative = toxicity” value was -26.9% (inactive).
For O=S(=O)(NCCC1=CCCCC1)c1ccc(Br)cc1, the “activity change, negative = toxicity” value was 3.27% (inactive).
In the case of F[B-](F)(F)c1cnc2ccccc2c1, the “activity change, negative = toxicity” value is reported as 12.8% (inactive).
In the case of Cn1cccc1C(=O)OCC(=O)NC(=O)c1ccc(Cl)cc1, the “activity change, negative = toxicity” value is reported as -5.5% (inactive).
With C[C@H](CO)N1C[C@H](C)[C@@H](CN(C)C(=O)Nc2ccc(C(F)(F)F)cc2)OCCCC[C@H](C)Oc2ccc(NS(=O)(=O)c3cccs3)cc2C1=O the “activity change, negative = toxicity” value was -1.02% (inactive).
In the case of Cc1noc(C)c1NC(=O)Nc1ccc2c(c1)C(=O)N([C@@H](C)CO)C[C@@H](C)[C@@H](CN(C)Cc1ccccc1)OCCCC[C@@H](C)O2, the “activity change, negative = toxicity” value is reported as -5.3% (inactive).
For CNC[C@@H]1OCCCC[C@H](C)Oc2ccc(NS(=O)(=O)c3c(C)noc3C)cc2C(=O)N([C@@H](C)CO)C[C@H]1C, the “activity change, negative = toxicity” value was -5.49% (inactive).
In the case of O=S(=O)(Nc1nc(SCc2ccc(Cl)cc2)n[nH]1)c1ccc(F)cc1, the “activity change, negative = toxicity” value is reported as 2.93% (inactive).
With O=C(NCCc1ccccc1)c1ccccc1NC(=O)C1CCCCC1C(=O)O (centres undefined) the “activity change, negative = toxicity” value was -3.43% (inactive).
In the case of Cc1ccc(C(=O)OCC(=O)Nc2ccccc2C(F)(F)F)cc1S(=O)(=O)N1CCCCC1, the “activity change, negative = toxicity” value is reported as -27.8% (inactive).
With OC[C@@H]1[C@@H](c2ccccc2)C2(CN(Cc3nccs3)C2)N1Cc1cccnc1 the “activity change, negative = toxicity” value was 10.8% (inactive).
With C[C@@H]1CN([C@@H](C)CO)C(=O)c2cc(C#Cc3cccc(F)c3)cnc2O[C@@H]1CN(C)C(=O)C1CCC1 the “activity change, negative = toxicity” value was -12.1% (inactive).
In the case of CC(=O)NC(c1cccc(F)c1)c1nc(-c2ccc(N(C)C)cc2)cs1 (centres undefined), the “activity change, negative = toxicity” value is reported as -10.4% (inactive).
With CC(C)CCCN1CCN=C1Nc1ccccc1 the “activity change, negative = toxicity” value was -13% (inactive).
For CC1CCC(CN2C(Nc3ccccc3)=NC[C@@H]2C)CC1 (some centres undefined), the “activity change, negative = toxicity” value was -28% (inactive).
For Cc1ccc(/C=N/NC(=O)c2ccc(-n3cnnn3)cc2)cc1, the “activity change, negative = toxicity” value was 6.5% (inactive).
In the case of CS(=O)(=O)N1[C@@H]2CNC[C@H]1C2c1ccc(-c2ccccc2)cc1 (some centres undefined), the “activity change, negative = toxicity” value is reported as 5.49% (inactive).
In the case of COc1ccc2c(c1)OC[C@H]1[C@H]2N2C(=O)c3cc(OC)ccc3NC(=O)[C@@]2(C)[C@H]1c1ccccc1, the “activity change, negative = toxicity” value is reported as -11.2% (inactive).
In the case of CCOC(=O)C1CCN(C(=O)C2CC(=O)N(c3ccc4c(c3)OCCO4)C2)CC1 (centres undefined), the “activity change, negative = toxicity” value is reported as -12.9% (inactive).
With c1ccc(COCCCn2cc(-c3ccccc3)nn2)cc1 the “activity change, negative = toxicity” value was -27.7% (inactive).
With C[C@@H]1CN([C@H](C)CO)C(=O)c2cc(C#Cc3ccc(F)cc3)cnc2O[C@@H]1CN(C)C the “activity change, negative = toxicity” value was 0.983% (inactive).
In the case of CCCNC(=O)NC[C@@H]1[C@@H](c2ccc(C3=CCCC3)cc2)[C@@H](CO)N1C(=O)CC, the “activity change, negative = toxicity” value is reported as -1.97% [at 21 µM] (inactive).
With COc1ccccc1S(=O)(=O)N(C)C[C@H]1Oc2cc(C#CCC(C)C)ccc2S(=O)(=O)N([C@@H](C)CO)C[C@@H]1C the “activity change, negative = toxicity” value was -4.17% (inactive).
With N#C[C@H]1[C@H](c2ccc(C#CC3CCCCC3)cc2)[C@@H](CO)N1C(=O)Cc1ccccn1 the “activity change, negative = toxicity” value was -3.62% (inactive).
In the case of CCc1c(C2(O)CCCCC2)[nH]c2c(C(=O)OC)cc(Cl)cc12, the “activity change, negative = toxicity” value is reported as -0.036% (inactive).
For COc1ccc(NC(=O)CN(C)CCOc2ccc(Cl)cc2)cc1OC, the “activity change, negative = toxicity” value was -28.6% (inactive).
In the case of Cc1ccc(S(=O)(=O)N2CCCCC2)cc1NC(=O)CCOc1ccccc1, the “activity change, negative = toxicity” value is reported as -31% (inactive).
In the case of CCN(CC)S(=O)(=O)c1ccc(N2CCOCC2)c(NC(=O)c2ccccc2)c1, the “activity change, negative = toxicity” value is reported as 3.04% (inactive).
For O=C(COc1ccc2c(-c3ccccc3)cc(=O)oc2c1)NC1CCS(=O)(=O)C1 (centres undefined), the “activity change, negative = toxicity” value was -5.66% (inactive).
In the case of C[C@H](CO)N1C[C@H](C)[C@H](CN(C)C(=O)Nc2ccc(-c3ccccc3)cc2)OCc2ccccc2-c2c(n(C)c3ccccc23)C1=O, the “activity change, negative = toxicity” value is reported as -26.3% (inactive).
